# PubChem BioAssay (NCI)
# This is part of a sample that, as a whole, favours compounds with a hit. Of some 79,000 tested, about 15% had one in any assay. Activity calls are given as the source filed them. Rule as the data show it: active = growth inhibition above about 70%; inactive = the rest.
# Test: NCI Yeast Anticancer Drug Screen. Data for the bub3 strain (AID 167)
# Details: S. cerevisiae bub3 mutant strain, at 50.0 µM, stronger effect = higher value
# Method in brief: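 In this screen, a yeast mutant lacking normal mitotic checkpoint function is challenged with compound. Relative growth versus vehicle gives the inhibition value.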
row,SMILES,growth inhibition
1,O=C(O)CCC(=O)CC1CCCCC1,-8.45% (inactive)
2,Nc1nc(Br)nc2ncn(C3CC(O)C(CO)O3)c12 (stereo not drawn),-0.85% (inactive)
3,Cc1ccc(S(=O)(=O)NCNS(=O)(=O)c2ccc(C)cc2)cc1,-15.8% (inactive)
4,COC1CCC(/C(C#N)=C/C2CCC(OC)C(OC)C2)CC1 (stereo not drawn),68.8% (inactive)
5,CC(C)=CCc1ccc2c(c1)CCCN2C,20.9% (inactive)
6,CCCCSC(CC(O)C(O)COC(=O)c1ccc([N+](=O)[O-])cc1)SCCCC (stereo not drawn),-4.85% (inactive)
7,COc1ccc(CC(C)SC(CC(=O)O)C(=O)O)cc1 (stereo not drawn),7.95% (inactive)
8,COc1ncnc2ncn(C)c12,6.95% (inactive)
9,OC(CNc1ncccn1)(Cc1ccccc1)Cc1ccccc1,12% (inactive)
10,Nc1nc(N)nc(-c2cc(Br)c(N)c(Br)c2)n1,3.3% (inactive)
11,O=P(O)(OCCOc1ccccc1)OCCOc1ccccc1,-11.6% (inactive)
12,CN(C)C=Nc1cccc2c1NSN2,13.4% (inactive)
13,COC1OC2COC(c3ccccc3)OC2C(NC(C)=O)C1OC(C)=O (stereo not drawn),-12.5% (inactive)
14,CCOC(=O)O/C(C)=C\c1ccccc1Cl,-5.85% (inactive)
15,CNc1ncc(-c2nnnn2-c2ccccc2)c(CN(C)C)n1,-3.45% (inactive)
16,Nc1nc(-c2ccc(-c3ccccc3)cc2)cc(=O)[nH]1,7.5% (inactive)
17,O=C1c2ccccc2C(=O)N1/N=C1/SC(=Nc2ccccc2)C(=Nc2ccccc2)N1c1ccccc1,14.8% (inactive)
18,C/C(=N/NC(N)=O)c1cn[nH]c1C,11.9% (inactive)
